Data: PubChem BioAssay (EPA / NIEHS)
Results filed as inconclusive are left out. Active and inactive are the calls of the source. The calls were made as follows, unless noted: active = hit-call score of the fitted dose curve at least 0.9, where 1 is the maximum; inconclusive = response in the unintended direction; inactive = score below 0.9.

Legend:
[1] = target: Bile acid receptor (Homo sapiens) (UniProt Q96RI1); test: ATG_FXR_TRANS: Attagene TRANS-FACTORIAL HepG2 Assay for Farnesoid X Receptor (FXR) (AID 2282979); settings: HepG2 Attagene TRANS FXR-GAL4 reporter transcription;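 also: hits raise reporter mRNA above DMSO so AC50 marks FXR activation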
Sequence of Bile acid receptor (Homo sapiens) (Q96RI1 whole entry, looked up, the tested form may be a part): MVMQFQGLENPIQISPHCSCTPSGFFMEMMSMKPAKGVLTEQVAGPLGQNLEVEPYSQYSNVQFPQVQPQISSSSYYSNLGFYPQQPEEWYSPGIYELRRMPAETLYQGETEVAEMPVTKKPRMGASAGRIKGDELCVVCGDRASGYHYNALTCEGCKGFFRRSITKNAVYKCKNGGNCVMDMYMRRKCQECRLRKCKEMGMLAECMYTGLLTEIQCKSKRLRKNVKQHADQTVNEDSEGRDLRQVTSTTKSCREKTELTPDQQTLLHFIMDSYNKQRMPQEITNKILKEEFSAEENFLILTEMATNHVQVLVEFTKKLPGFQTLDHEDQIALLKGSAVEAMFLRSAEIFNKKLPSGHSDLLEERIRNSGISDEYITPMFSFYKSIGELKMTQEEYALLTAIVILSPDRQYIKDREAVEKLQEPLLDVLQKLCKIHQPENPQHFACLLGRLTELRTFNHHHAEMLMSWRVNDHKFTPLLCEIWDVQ
How it was run: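 Reporter transcripts from transfected HepG2 cells were measured 24 h after dosing, using RT-PCR with capillary electrophoresis of 6-FAM-labelled fragments. The read-out reflects activity of exogenous FXR-Gal4 chimera on GAL4-UAS units, with induction relative to DMSO.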

[2] = target: Hepatocyte nuclear factor 4-alpha (Homo sapiens) (UniProt P41235); test: ATG_HNF4a_TRANS: Attagene TRANS-FACTORIAL HepG2 Assay for human Hepatocyte Nuclear Factor 4 alpha (HNF4a) (AID 2282982); settings: HepG2 HNF4a transactivation reporter, mRNA readout
Sequence of Hepatocyte nuclear factor 4-alpha (Homo sapiens) (P41235 whole entry, looked up, the tested form may be a part): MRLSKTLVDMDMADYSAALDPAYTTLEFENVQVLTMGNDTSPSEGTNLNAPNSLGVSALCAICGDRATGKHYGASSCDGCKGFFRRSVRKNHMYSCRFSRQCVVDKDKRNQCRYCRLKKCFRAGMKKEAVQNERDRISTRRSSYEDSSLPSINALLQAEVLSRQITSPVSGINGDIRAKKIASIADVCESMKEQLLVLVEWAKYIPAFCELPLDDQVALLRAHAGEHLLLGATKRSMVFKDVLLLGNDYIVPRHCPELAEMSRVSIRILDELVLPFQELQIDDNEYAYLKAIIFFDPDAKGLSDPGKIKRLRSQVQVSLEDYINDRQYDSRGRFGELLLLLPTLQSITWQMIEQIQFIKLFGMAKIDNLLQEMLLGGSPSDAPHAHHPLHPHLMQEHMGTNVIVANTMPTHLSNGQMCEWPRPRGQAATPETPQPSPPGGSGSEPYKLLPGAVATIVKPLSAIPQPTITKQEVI
How it was run: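 Endpoint reflects transcriptional activation of a GAL4-UAS reporter by an HNF4a-GAL4 chimera in transfected HepG2 cells, 24 h post-dosing. Fluorescence from RT-PCR products separated by capillary electrophoresis; DMSO baseline.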

[3] = ATG_M_06_TRANS: Attagene TRANS-FACTORIAL HepG2 Assay for M06 Transcription Factor (Internal Marker) (AID 2282983); settings: HepG2 Attagene TRANS M06 internal marker reporter
How it was run: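 Background-control reporter readout: after 24 h chemical exposure of transiently transfected HepG2 (GAL4-UAS reporter units), mRNA quantified by RT-PCR with fluorescent labeling and capillary electrophoresis. Gain-of-signal fitting against DMSO baseline.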

[4] = ATG_M_32_TRANS: Attagene TRANS-FACTORIAL HepG2 Assay for M32 Transcription Factor (Internal Marker) (AID 2282984); settings: HepG2 Attagene TRANS M32 internal marker reporter;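 also: transcript level of a background control reporter unit measured by RT-PCR and capillary electrophoresis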
How it was run: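 Internal-marker readout from a multiplexed transcription reporter panel. HepG2 cells were transfected with GAL4-UAS reporter units, treated 24 hours, and reporter transcript levels determined by fluorescence after RT-PCR and capillary separation.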

[5] = target: Nuclear receptor subfamily 4 group A member 2 (Homo sapiens) (UniProt P43354); test: ATG_NURR1_TRANS: Attagene TRANS-FACTORIAL HepG2 Assay for human Nuclear Receptor Related Protein 1 (NURR1) (AID 2282985); settings: HepG2 Attagene TRANS reporter, mRNA readout
Sequence of Nuclear receptor subfamily 4 group A member 2 (Homo sapiens) (P43354 whole entry, looked up): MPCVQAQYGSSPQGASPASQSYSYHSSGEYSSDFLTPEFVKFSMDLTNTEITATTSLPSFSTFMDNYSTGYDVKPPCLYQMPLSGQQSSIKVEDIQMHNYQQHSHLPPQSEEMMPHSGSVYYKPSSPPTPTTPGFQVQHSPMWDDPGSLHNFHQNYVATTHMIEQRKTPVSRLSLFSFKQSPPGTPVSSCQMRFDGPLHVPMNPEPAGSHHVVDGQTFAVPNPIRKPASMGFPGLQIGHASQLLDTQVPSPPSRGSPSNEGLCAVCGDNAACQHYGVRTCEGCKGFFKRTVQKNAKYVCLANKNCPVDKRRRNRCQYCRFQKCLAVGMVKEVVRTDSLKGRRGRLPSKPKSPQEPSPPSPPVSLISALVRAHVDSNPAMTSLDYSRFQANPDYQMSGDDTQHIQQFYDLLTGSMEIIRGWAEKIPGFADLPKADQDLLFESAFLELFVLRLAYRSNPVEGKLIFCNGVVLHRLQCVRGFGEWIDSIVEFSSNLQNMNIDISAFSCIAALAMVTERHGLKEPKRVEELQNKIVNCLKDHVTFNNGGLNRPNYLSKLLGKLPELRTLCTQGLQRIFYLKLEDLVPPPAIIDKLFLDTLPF
How it was run: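 Endpoint: reporter mRNA increase relative to DMSO. HepG2 cells transfected with reporter units, treated 24 h; RNA processed by RT-PCR, labelling, HpaI digestion and capillary electrophoresis.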

[6] = target: Transcriptional activator Myb (Homo sapiens) (UniProt P10242); test: ATG_Myb_CIS: Attagene CIS-FACTORIAL HepG2 Assay for human Myeloblastosis (Myb) Proto-Oncogene Transcription Factor (AID 2282986; active = hit-call score of the fitted dose curve at least 0.9, where 1 is the maximum; inactive = score below 0.9); settings: HepG2 Attagene CIS-FACTORIAL Myb reporter transcription; actives raise or lower the signal
Sequence of Transcriptional activator Myb (Homo sapiens) (P10242 whole entry, looked up): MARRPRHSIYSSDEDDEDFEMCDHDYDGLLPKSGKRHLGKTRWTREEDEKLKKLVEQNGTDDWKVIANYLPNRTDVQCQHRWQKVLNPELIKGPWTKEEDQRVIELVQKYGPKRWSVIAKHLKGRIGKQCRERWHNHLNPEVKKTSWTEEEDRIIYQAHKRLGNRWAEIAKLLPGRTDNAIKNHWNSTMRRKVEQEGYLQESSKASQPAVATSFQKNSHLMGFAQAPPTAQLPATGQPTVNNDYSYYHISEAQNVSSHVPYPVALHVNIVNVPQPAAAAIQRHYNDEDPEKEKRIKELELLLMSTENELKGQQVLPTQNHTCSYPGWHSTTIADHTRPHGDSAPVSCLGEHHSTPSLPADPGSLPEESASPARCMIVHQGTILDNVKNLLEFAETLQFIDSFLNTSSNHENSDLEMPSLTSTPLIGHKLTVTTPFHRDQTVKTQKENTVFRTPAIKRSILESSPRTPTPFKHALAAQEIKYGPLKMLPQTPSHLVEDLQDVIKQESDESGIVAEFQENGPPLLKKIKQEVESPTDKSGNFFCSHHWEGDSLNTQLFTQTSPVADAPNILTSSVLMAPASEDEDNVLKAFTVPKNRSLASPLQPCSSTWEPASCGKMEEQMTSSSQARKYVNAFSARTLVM
How it was run: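 In this HepG2 transient-transfection format, cis-regulated reporter mRNA is quantified 24 h post-dosing by RT-PCR with capillary electrophoresis, fitted bidirectionally to DMSO baseline.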

[7] = ATG_NFI_CIS: Attagene CIS-FACTORIAL HepG2 Assay for human Nuclear Factor I (NFI) (AID 2282989; active = hit-call score of the fitted dose curve at least 0.9, where 1 is the maximum; inactive = score below 0.9); settings: HepG2 cis-regulatory reporter, NFI response element transcription; actives raise or lower the signal
How it was run: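 After transient transfection of HepG2 with cis-promoter reporter constructs and 24 h dosing, RNA is reverse-transcribed, amplified, 6-FAM end-labelled and HpaI-digested before capillary analysis. Bidirectional curve fitting against DMSO.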

[8] = target: Oxysterols receptor LXR-beta (Homo sapiens) (UniProt P55055); test: ATG_LXRb_TRANS: Attagene TRANS-FACTORIAL HepG2 Assay for human Liver X Receptor beta (LXRb) (AID 2282981); settings: HepG2 Attagene TRANS GAL4-LXRb reporter, mRNA
Sequence of Oxysterols receptor LXR-beta (Homo sapiens) (P55055 whole entry, looked up, the tested form may be a part): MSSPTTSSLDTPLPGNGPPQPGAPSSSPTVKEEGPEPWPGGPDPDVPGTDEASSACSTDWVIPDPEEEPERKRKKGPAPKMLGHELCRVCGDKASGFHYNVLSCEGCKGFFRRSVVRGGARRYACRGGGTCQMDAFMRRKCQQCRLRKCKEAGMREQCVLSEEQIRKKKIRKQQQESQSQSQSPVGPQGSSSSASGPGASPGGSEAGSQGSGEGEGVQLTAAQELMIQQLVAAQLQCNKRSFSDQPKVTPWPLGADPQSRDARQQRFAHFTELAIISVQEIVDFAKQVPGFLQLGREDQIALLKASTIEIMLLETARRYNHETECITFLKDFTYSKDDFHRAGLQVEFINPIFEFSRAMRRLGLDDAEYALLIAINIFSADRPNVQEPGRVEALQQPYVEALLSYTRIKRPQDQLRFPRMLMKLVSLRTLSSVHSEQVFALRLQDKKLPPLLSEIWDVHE
How it was run: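 Multiplexed reporter assay, HepG2, 24 h dosing. Fluorescence of labelled RT-PCR products after capillary electrophoresis gives transcript level; positive fitting direction relative to DMSO.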

[9] = target: Nuclear respiratory factor 1 (Homo sapiens) (UniProt Q16656); test: ATG_NRF1_CIS: Attagene CIS-FACTORIAL HepG2 Assay for human Nuclear Respiratory Factor 1 (NRF1) Orphan Gene (AID 2282987; active = hit-call score of the fitted dose curve at least 0.9, where 1 is the maximum; inactive = score below 0.9); settings: HepG2 NRF1 cis-element reporter, Attagene multiplex; actives raise or lower the signal
Sequence of Nuclear respiratory factor 1 (Homo sapiens) (Q16656 whole entry, looked up): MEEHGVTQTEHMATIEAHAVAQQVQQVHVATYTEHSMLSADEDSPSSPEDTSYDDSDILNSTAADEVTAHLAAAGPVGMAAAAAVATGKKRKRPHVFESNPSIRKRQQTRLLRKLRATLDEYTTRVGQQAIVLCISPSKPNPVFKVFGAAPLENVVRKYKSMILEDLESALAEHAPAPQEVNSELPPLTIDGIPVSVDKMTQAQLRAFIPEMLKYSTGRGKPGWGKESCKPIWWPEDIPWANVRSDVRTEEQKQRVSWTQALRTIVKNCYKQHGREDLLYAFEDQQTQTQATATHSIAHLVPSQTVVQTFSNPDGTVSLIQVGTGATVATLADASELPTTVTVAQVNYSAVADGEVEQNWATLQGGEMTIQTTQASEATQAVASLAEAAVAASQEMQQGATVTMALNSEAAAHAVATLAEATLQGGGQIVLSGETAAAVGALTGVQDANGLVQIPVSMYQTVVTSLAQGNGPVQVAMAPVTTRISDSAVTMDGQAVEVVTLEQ
How it was run: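 Using DMSO as baseline, gain- or loss-of-signal was fitted for reporter mRNA levels in HepG2 cells transiently transfected with cis-regulated reporter units. Samples were taken 24 h after dosing and read by RT-PCR with capillary electrophoresis.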

[10] = target: Oxysterols receptor LXR-alpha (Homo sapiens) (UniProt Q13133); test: ATG_LXRa_TRANS: Attagene TRANS-FACTORIAL HepG2 Assay for human Liver X Receptor alpha (LXRa) (AID 2282980); settings: HepG2 Attagene TRANS reporter, LXRa transactivation
Sequence of Oxysterols receptor LXR-alpha (Homo sapiens) (Q13133 whole entry, looked up, the tested form may be a part): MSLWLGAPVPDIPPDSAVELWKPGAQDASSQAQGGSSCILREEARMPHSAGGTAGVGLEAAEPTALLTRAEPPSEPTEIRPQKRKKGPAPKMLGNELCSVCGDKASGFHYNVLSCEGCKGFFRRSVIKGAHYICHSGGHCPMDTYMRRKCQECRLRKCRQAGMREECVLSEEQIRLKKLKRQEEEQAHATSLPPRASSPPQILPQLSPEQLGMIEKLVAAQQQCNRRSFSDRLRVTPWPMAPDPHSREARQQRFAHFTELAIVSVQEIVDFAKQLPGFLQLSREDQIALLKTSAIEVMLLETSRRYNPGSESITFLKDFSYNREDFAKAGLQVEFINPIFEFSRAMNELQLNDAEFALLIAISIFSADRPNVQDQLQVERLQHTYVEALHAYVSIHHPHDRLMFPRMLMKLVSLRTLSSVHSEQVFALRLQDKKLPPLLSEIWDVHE
How it was run: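 Chemical-induced reporter mRNA measured by RT-PCR with fluorescent labelling and capillary electrophoresis after 24 h dosing of transiently transfected HepG2 cells expressing exogenous NR-Gal4 chimeras; increases scored against DMSO baseline.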

Measured: AC50

CCOC(=O)CCN(SN(C)C(=O)Oc1cccc2c1OC(C)(C)C2)C(C)C
active: [5] 157 µM
not listed: [8] | [9] | [10]
inactive: all other assays above

NNCCO
inactive: [1] | [8] | [2] | [6] | [9] | [7]

C=CC(=O)OCC(COC(=O)C=C)(COC(=O)C=C)COC(=O)C=C
inactive: [1] | [3] | [9]
active: [2] 44.6 µM | [6] 24.5 µM

FC(F)OCC(F)(F)C(F)(F)F
inactive: [1] | [2] | [3] | [6] | [9] | [7]

N#Cc1ccccc1N
inactive: [1] | [8] | [2] | [4] | [6] | [7]

CN(CCCC(O)c1cccnc1)N=O (stereo not drawn)
not listed: [3] | [8] | [10]
inactive: all other assays above

O=S(=O)(c1ccc(Cl)cc1)c1cc(Cl)c(Cl)cc1Cl
inactive: [1] | [3] | [5] | [6] | [9] | [7]

CCOP(=S)(OCC)OP(=S)(OCC)OCC
not listed: [3] | [10]
inactive: all other assays above

BrCc1ccc(Br)cc1
inactive: [1] | [3] | [5] | [6] | [9]

COC(F)(C(F)(F)C(F)(F)F)C(F)(C(F)(F)F)C(F)(F)F (stereo not drawn)
not listed: [1]
inactive: all other assays above

CC(C)CC(C)(c1ccc(O)cc1)c1ccc(O)cc1
inactive: [8] | [3] | [5] | [6] | [9]
active: [1] 7.12 µM | [7] 16.9 µM

N#Cc1ccccc1Cl
inactive: [1] | [8] | [3] | [6] | [9] | [7]

CCOP(=S)(OCC)O/N=C(\C#N)c1ccccc1
inactive: [1] | [3] | [6] | [9]

N#CCCC(Br)(C#N)CBr (stereo not drawn)
inactive: [1] | [4] | [5] | [6] | [9]

ClCCCCl
not listed: [2] | [8] | [10]
inactive: all other assays above

CC1(C)[C@H](C(=O)O[C@H](C#N)c2cccc(Oc3ccccc3)c2)[C@@H]1/C=C(\Cl)C(F)(F)F
not listed: [8] | [9] | [10]
inactive: all other assays above

CC(C)C(C)(N)C#N (stereo not drawn)
inactive: [1] | [8] | [6] | [9] | [7]

ClCc1ccccc1CCl
not listed: [1] | [7]
inactive: all other assays above

NC(=O)CCl
not listed: [1]
inactive: all other assays above

C[C@H]1C(=O)O[C@@H]2CCN3CC=C(COC(=O)[C@](C)(O)[C@]1(C)O)[C@H]23
inactive: [1] | [3] | [6] | [9] | [7]

CCCCC(CC)C(=O)Cl (stereo not drawn)
inactive: [1] | [2] | [3] | [6] | [9] | [7]

C#CCOC(=O)/C=C(C)/C=C/CC(C)CCCC(C)C (stereo not drawn)
inactive: [1] | [3] | [6] | [7]
active: [5] 16.6 µM

O=S1OC[C@@H]2[C@H](CO1)[C@]1(Cl)C(Cl)=C(Cl)[C@@]2(Cl)C1(Cl)Cl (stereo partly drawn)
inactive: [1] | [3] | [6] | [7]

CC(O)(CS(=O)(=O)c1ccc(F)cc1)C(=O)Nc1ccc(C#N)c(C(F)(F)F)c1 (stereo not drawn)
not listed: [1] | [2] | [5]
inactive: all other assays above

O=C1C=CC(=O)c2ccccc21
inactive: [10] | [8] | [3] | [4] | [5] | [6]

O=C=Nc1ccc(Cl)cc1
inactive: [10] | [8] | [4] | [5] | [6] | [9]

O=C(NC(=O)c1c(F)cccc1F)Nc1cc(Cl)c(OC(F)(F)C(F)C(F)(F)F)cc1Cl (stereo not drawn)
active: [8] 49.9 µM
not listed: [1] | [5]
inactive: all other assays above

COc1ccc(N)cc1
not listed: [1] | [2] | [3]
inactive: all other assays above

C=CCCl
not listed: [1] | [3] | [5]
inactive: all other assays above

CCCCN(CCCC)C(=S)[S-].CCCCN(CCCC)C(=S)[S-].[Ni+2]
not listed: [1] | [5]
inactive: all other assays above

C1CCC(C2CCCCC2)CC1
inactive: [10] | [8] | [3] | [6] | [7]

Brc1c(Br)c(Br)c(Oc2c(Br)c(Br)c(Br)c(Br)c2Br)c(Br)c1Br
not listed: [1] | [2]
inactive: all other assays above

O=c1[nH]c(=O)n(Cl)c(=O)n1Cl
not listed: [1] | [2]
inactive: all other assays above

O=C(CCl)NCO
not listed: [1] | [3]
inactive: all other assays above

N#CS
inactive: [10] | [8] | [2] | [3] | [6] | [9]

Cl[C@H]1OCCO[C@@H]1Cl
not listed: [1] | [5]
inactive: all other assays above

Nc1nc(=S)[nH][nH]1
inactive: [10] | [8] | [5] | [6] | [9]

OCCCCO
inactive: [10] | [8] | [3] | [5] | [6] | [7]

C#C[C@]1(O)CC[C@H]2[C@@H]3CCC4=CC(=O)CC[C@]4(C)[C@H]3CC[C@@]21C
inactive: [10] | [8] | [3] | [6] | [7]

CC(C)(c1ccccc1)c1cc(-n2nc3ccccc3n2)c(O)c(C(C)(C)c2ccccc2)c1
not listed: [1] | [2] | [4]
inactive: all other assays above

C[N+](C)(C)Cc1ccccc1
not listed: [1] | [3] | [5]
inactive: all other assays above

O=C(O)COc1ccc(Cl)cc1
not listed: [1] | [5]
inactive: all other assays above

CC(C)(C#N)N=NC(C)(C)C#N
not listed: [1] | [2] | [3]
inactive: all other assays above

C[CH2][Hg][S]c1ccccc1C(=O)O
inactive: [10] | [8] | [2] | [3] | [5]
active: [6] 3.89 µM

C=CC(=O)NC(C)(C)CC(C)=O
not listed: [1] | [5]
inactive: all other assays above

Nc1ccc(N)cc1
inactive: [10] | [8] | [2] | [3] | [4] | [6]

CC(C)(C1CCC(O)CC1)C1CCC(O)CC1 (stereo not drawn)
not listed: [1] | [2] | [4]
inactive: all other assays above

BrCCCCBr
not listed: [1] | [5] | [9]
inactive: all other assays above

CCCCCCCCCCCCCl
inactive: [10] | [8] | [4] | [6] | [9] | [7]

Fc1cccc(Cl)c1CCl
not listed: [1] | [2] | [5]
inactive: all other assays above

CC(C)O.CC(C)O.OCCN(CCO)CCO.OCCN(CCO)CCO.[Ti]
inactive: [10] | [8] | [3] | [4] | [6] | [7]

OCCN(CCO)CCO
inactive: [10] | [8] | [3] | [6] | [9] | [7]

O=C(O)CC(O)(CC(=O)O)C(=O)O
active: [5] 6.74 µM
not listed: [1] | [4] | [9]
inactive: all other assays above

CS(=O)(=O)c1ccc(C(=O)C2C(=O)CCCC2=O)c(Cl)c1COCC(F)(F)F
inactive: [10] | [8] | [3] | [4] | [6] | [9]

O=C(Cl)OCCOCCOC(=O)Cl
inactive: [10] | [8] | [4] | [6] | [9] | [7]

COCC(=O)N(c1c(C)cccc1C)[C@H](C)C(=O)OC
not listed: [1] | [2] | [3]
inactive: all other assays above

O=[N+]([O-])c1cc([As](=O)(O)O)ccc1O
not listed: [1] | [2] | [5]
inactive: all other assays above

c1ccc(-c2cccc(-c3ccccc3)c2)cc1
active: [5] 27.8 µM
inactive: [10] | [8] | [6] | [9] | [7]

O=S(=O)(F)C(F)(F)C(F)(F)C(F)(F)C(F)(F)F
inactive: [10] | [8] | [2] | [3] | [4] | [6]

CCOc1cc(C=O)ccc1O
not listed: [1] | [5]
inactive: all other assays above

Oc1ccc(Cc2ccc(O)cc2)cc1
not listed: [1] | [5] | [7]
inactive: all other assays above

CN(C)C(=S)S
active: [10] 24.8 µM
not listed: [1] | [4]
inactive: all other assays above

Cc1cc(Cl)ccc1OCCCC(=O)O
not listed: [1] | [2] | [8]
inactive: all other assays above

O=C1C[C@@H]2OCC=C3CN4CC[C@]56c7ccccc7N1[C@H]5[C@H]2[C@H]3C[C@H]46
not listed: [1] | [2] | [8]
inactive: all other assays above

Nc1c(Oc2ccccc2)cc(O)c2c1C(=O)c1ccccc1C2=O
not listed: [1] | [7] | [10]
inactive: all other assays above
